From PubChem BioAssay AID449762 (Southern Research Specialized Biocontainment Screening …, 2010)
The whole screen tested about 330,000 compounds, of which about 1,900 (0.58%) were called active. Roughly 4% stayed inconclusive and do not appear here. No stated cut-off is given here; in the data, inconclusive means inhibition above about 70% without an active follow-up result; inactive means below that. Only a sample is shown. Measured potencies and affinities stand elsewhere.

Assay: M. tuberculosis growth inhibition, HTS (AID 449762);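 further: bacterial growth assessed after seven days of incubation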
Details: M. tuberculosis H37Rv growth inhibition, 7H9 media; at 25 µM; stronger effect = higher value
With CC(=O)Nc1ccc(S(=O)(=O)Nc2ccccc2N2CCOCC2)cc1 the inhibition was 5.3% (inactive).
In the case of CCCCN(C)CCCNC(=O)c1cn(CC)c2ccc(S(=O)(=O)N3CCOCC3)cc2c1=O, the inhibition is reported as 3.29% (inactive).
In the case of CCCN(CCC)CCCNC(=O)c1cn(CC)c2ccc(S(=O)(=O)N3CCOCC3)cc2c1=O, the inhibition is reported as 3.73% (inactive).
In the case of Cc1ccc(S(=O)(=O)n2nc(OC(=O)c3ccccc3F)cc2N)cc1, the inhibition is reported as 1.24% (inactive).
In the case of O=c1[nH]nnc2sc3c(c12)CCCC3, the inhibition is reported as 1.62% (inactive).
In the case of COc1cc(NS(=O)(=O)c2ccc(NC(=S)NC(=O)c3sc4ccccc4c3Cl)cc2)nc(OC)n1, the inhibition is reported as -0.21% (inactive).
In the case of COc1ccc(C(=O)C2CCN(CC(=O)Nc3ccc(C)cc3)CC2)cc1, the inhibition is reported as 8.88% (inactive).
For Cc1ccc(-c2csc(NC(=O)CN3CCC(C(N)=O)CC3)n2)cc1, the inhibition was 2.15% (inactive).
In the case of Cc1ccc(-c2oc3ccccc3c(=O)c2O)cc1, the inhibition is reported as 27.6% (inactive).
With O=c1c(O)c(-c2ccc3c(c2)OCO3)oc2ccccc12 the inhibition was 35.4% (inactive).
In the case of CCOC(=O)CNC(=O)CNC(=O)c1ccc(OCC(C)C)cc1, the inhibition is reported as 22.7% (inactive).
For CCOC(=O)c1sc2c(c1C)C(c1cccs1)C1=C(CCCC1=O)N2 (centres undefined), the inhibition was 11.9% (inactive).
For Cn1c(=O)c2c(nc(NCc3ccc4c(c3)OCO4)n2C)n(C)c1=O, the inhibition was -2.77% (inactive).
In the case of COc1ccccc1CCNC(=O)C(=O)Nc1cc2c3c(c1)CC(=O)N3CCC2, the inhibition is reported as 57.3% (inactive).
For O=C(CSc1nnc(CNC(=O)c2ccccc2)o1)c1ccc(Cl)cc1, the inhibition was 1.96% (inactive).
With O=C(O)CSc1ccccn1 the inhibition was 2.15% (inactive).
In the case of O=C(O)CCSc1ccccn1, the inhibition is reported as -6.45% (inactive).
For COC(=O)CC1C(=O)NCCN1C(=O)c1ccc([N+](=O)[O-])cc1 (centres undefined), the inhibition was -0.41% (inactive).
For O=S(=O)(Nc1ccc(Cl)cn1)c1ccc(F)cc1, the inhibition was -1.48% (inactive).
With COc1cc2c(cc1NC(=O)COC(=O)[C@@H](NS(=O)(=O)c1ccccc1)C(C)C)oc1ccccc12 the inhibition was 6.17% (inactive).
For Clc1ccc(N2CCNCC2)nn1, the inhibition was -10.1% (inactive).
With Cc1onc(-c2ccccc2Cl)c1C(=O)Nc1cccc2cccnc12 the inhibition was 14.3% (inactive).
With COc1cc(NC(=O)c2c(-c3ccccc3Cl)noc2C)c2ncccc2c1 the inhibition was -6.92% (inactive).
With Cn1cc(S(=O)(=O)N2CCC3(CC2)OCCO3)c(=O)n(C)c1=O the inhibition was -0.14% (inactive).
In the case of CC1=C(C(=O)OCc2ccccc2)C(c2cccc(F)c2)NC(=O)N1 (centres undefined), the inhibition is reported as -8.13% (inactive).
With Cc1cccc(-n2ncc3c2CCCC3NC(=O)C2=CC(=O)CC(C)(C)O2)c1C (centres undefined) the inhibition was -0.85% (inactive).
With Cc1ccc(N(CC(=O)Nc2cc(C)cc(C)c2)S(=O)(=O)c2c(C)noc2C)cc1 the inhibition was 6.89% (inactive).
In the case of O=C(OCC(=O)C12CC3CC(CC(C3)C1)C2)c1ccccc1O, the inhibition is reported as 6.66% (inactive).
For Cc1cc(C)cc(NC(=O)c2cccn2-c2ncc(C(F)(F)F)cc2Cl)c1, the inhibition was 6.22% (inactive).
In the case of CN(C)C(=O)c1cccn1-c1ncc(C(F)(F)F)cc1Cl, the inhibition is reported as -4.51% (inactive).
With NC(=O)CCNC(=O)c1ccc(Cl)cc1 the inhibition was -5.92% (inactive).
In the case of Cc1ccc(NC(=O)CN2C(=O)C3CC=CCC3C2=O)cc1S(=O)(=O)N1CCOCC1 (centres undefined), the inhibition is reported as -2.53% (inactive).
In the case of CC(/C=C/c1ccccc1)=N\NC(=S)NC(C)C, the inhibition is reported as 28.1% (inactive).
With COC(=O)N/N=C(C)/C=C/c1ccccc1 the inhibition was -8.99% (inactive).
In the case of Cc1ncc(CSc2nnnn2-c2ccccc2)c(N)n1, the inhibition is reported as 1.43% (inactive).
With O=C(O)Cn1c(SCc2ccccc2)nc2ccccc21 the inhibition was 2% (inactive).
For O=C(O)CCn1c(SCc2ccccc2)nc2ccccc21, the inhibition was 2.64% (inactive).
With COC(=O)C1=C(c2ccc(OC)c(OC)c2)C[C@@H]2CC[C@H]1N2C(=O)NC1Cc2ccccc2C1 the inhibition was -10% (inactive).
For Cc1ccc(C(=O)Nc2ccccc2NC(=O)c2ccc(C)o2)o1, the inhibition was 7.31% (inactive).
In the case of Cc1cc(C(=O)CSc2nnnn2C)c(C)n1CCc1ccc(Cl)cc1, the inhibition is reported as 4.63% (inactive).
In the case of Cc1cc(C(=O)CSc2nnc(N)s2)c(C)n1CCc1ccc(Cl)cc1, the inhibition is reported as 9.47% (inactive).
For Oc1ccc(/C=N/Nc2cc(N3CCCC3)nc(N3CCCC3)n2)cc1, the inhibition was 4.32% (inactive).
With COc1ccc(/C=N/Nc2nc(N3CCCC3)nc(N3CCCC3)n2)cc1 the inhibition was -3.33% (inactive).
With CCN(CC)C(=O)CSc1nc2[nH]ncc2c(=O)[nH]1 the inhibition was -0.87% (inactive).
In the case of COc1cc2[nH]c3ccccc3c2cc1C, the inhibition is reported as -8.31% (inactive).
In the case of Cc1ccc(C)c2c1[nH]c1ccccc12, the inhibition is reported as 6.73% (inactive).
In the case of O=c1oc(CCO)cc2ccc(Br)cc12, the inhibition is reported as 9.08% (inactive).
With COc1ccccc1NC(=O)c1c[nH]c2ccccc12 the inhibition was 0.76% (inactive).
For CN1CCN(C(=O)CCN2C(=O)/C(=C/c3ccccc3Cl)SC2=S)CC1, the inhibition was 49.8% (inactive).
In the case of Cc1ccc(/C=C2\SC(=S)N(CCCC(=O)Nc3ccccn3)C2=O)cc1, the inhibition is reported as 0.58% (inactive).
With O=C(CCN1C(=O)/C(=C/C=C/c2ccccc2)SC1=S)Nc1ccccn1 the inhibition was -4.47% (inactive).
In the case of O=C(CCN1C(=O)/C(=C/c2ccccc2Cl)SC1=S)N1CCOCC1, the inhibition is reported as 69% (inactive).
With COC(=O)c1ccc(NC(=S)NC(=O)c2cccnc2)cc1 the inhibition was -0.36% (inactive).
In the case of COc1ccccc1-n1c(O)c(C=NCCN2CCNCC2)c(=O)[nH]c1=O, the inhibition is reported as -7.53% (inactive).
For COC(=O)c1ccc(NC(=O)c2ccc3nccnc3c2)cc1, the inhibition was -7.47% (inactive).
For CCN(CC)S(=O)(=O)c1ccc(S(=O)(=O)Nc2c(C)nn(C)c2C)cc1, the inhibition was -5.92% (inactive).
In the case of COc1ccc(-c2c(C(F)(F)F)oc3cc(OCC(=O)Nc4ccccc4C(F)(F)F)ccc3c2=O)cc1OC, the inhibition is reported as 10.6% (inactive).
For CSc1nncc(-c2ccccc2)n1, the inhibition was -0.45% (inactive).
With O=C(Cc1ccc(F)cc1)N1CCC(N2CCC(C(=O)N3CCOCC3)CC2)CC1 the inhibition was 4.87% (inactive).
In the case of CCCCn1nnc(NC(=O)CCC)n1, the inhibition is reported as -12.6% (inactive).
With OC1(c2ccccc2)CCN(Cc2ccccc2)C2CCCCC21 (centres undefined) the inhibition was -3.63% (inactive).
In the case of OC(c1ccccc1)C1CN(Cc2ccccc2)CCC1(O)c1ccccc1 (centres undefined), the inhibition is reported as 2.62% (inactive).
For CN1C(C(=O)NCc2ccc(OC(F)(F)F)cc2)CC2Cn3c(nc4ccccc43)C21 (centres undefined), the inhibition was -3.09% (inactive).
With CN1C(C(=O)NCc2ccc(OC(F)(F)F)cc2)CC2Cn3c(nc4cc5ccccc5cc43)C21 (centres undefined) the inhibition was 57.5% (inactive).
In the case of Cc1ccc(S(=O)(=O)N[C@H](C(=O)N2CCC(C(=O)N[C@@H](CCC(N)=O)C(=O)O)CC2)C(C)C)cc1, the inhibition is reported as -8.96% (inactive).
With CN1CCN2c3ncccc3Cc3ccccc3C2C1 (centres undefined) the inhibition was -1.61% (inactive).
With CN1CCN2c3ncccc3Cc3ccccc3[C@@H]2C1 the inhibition was 8.88% (inactive).
With O=C(c1cc(C(=O)N2CCOCC2)c2nc3ccccc3n2c1)c1ccccc1O the inhibition was 1.28% (inactive).
With COc1ccc(C(=O)CSc2nnc(CNc3ccc(C)cc3C)o2)cc1 the inhibition was -7.42% (inactive).
In the case of COc1ccc(C(=O)CSc2nnc(CNc3ccc(F)cc3)o2)cc1, the inhibition is reported as 15.6% (inactive).
With C=CCNC(=O)COC(=O)c1ccc(Sc2nncn2C)c([N+](=O)[O-])c1 the inhibition was -2.55% (inactive).
In the case of COc1ccc(CC(=O)N(Cc2ccccc2)c2ccc(C)cc2)cc1S(=O)(=O)N1CCOCC1, the inhibition is reported as 4.3% (inactive).
With CCOC(=O)CCc1cnccc1-c1cccc(OC)c1O the inhibition was 4.79% (inactive).
With CCCN1C(=O)N(c2cccc(C)c2)C(C)(O)CC1(C)C (centres undefined) the inhibition was 0.42% (inactive).
For O=C(c1cccc(C(F)(F)F)c1)N1CCN(C2CCCCC2)CC1, the inhibition was 6.41% (inactive).
In the case of CC[N+](C)(C)CC/C=C1/c2ccccc2Sc2ccc(Cl)cc21, the inhibition is reported as -9.06% (inactive).
With CN(C)CC/C=C1/c2ccccc2Sc2ccc(Cl)cc21 the inhibition was 39% (inactive).
With CN(CCOc1ccc(-c2ccn(S(=O)(=O)c3ccc(Cl)cc3)n2)cc1)c1ccccn1 the inhibition was 7.05% (inactive).
With Cc1ccc(-c2noc(CCC(=O)N3CCCc4ccccc43)n2)cc1 the inhibition was 6.56% (inactive).
With CCOC(=O)c1c(NC(=O)COC(=O)Cc2n[nH]c(=O)c3ccccc23)sc(C(=O)NC)c1C the inhibition was -12.1% (inactive).
With O=[N+]([O-])c1cccc(-c2nc(-c3ccccc3)c(-c3cccs3)[nH]2)c1 the inhibition was 1.45% (inactive).
For O=[N+]([O-])c1cccc(-c2nc(-c3cccs3)c(-c3cccs3)[nH]2)c1, the inhibition was 1.58% (inactive).
With CN(C)c1ccc(C=C2C(=O)OC(C)(C)OC2=O)cc1 the inhibition was 2.97% (inactive).
In the case of CC1=NN(c2ccccc2)C(=O)/C1=C/c1ccc[nH]1, the inhibition is reported as 1.35% (inactive).
For COc1cc2cc(Oc3ccc4ccc(=O)oc4c3)c(=O)oc2cc1O[C@@H]1O[C@H](CO)[C@@H](O)[C@H](O)[C@H]1O, the inhibition was -3.36% (inactive).
For c1cc2c3c(cccc3c1)NC1(CCCCC1)N2, the inhibition was -8.51% (inactive).
With CC(C)(C)C1CCC2(CC1)Nc1cccc3cccc(c13)N2 the inhibition was 28.8% (inactive).
In the case of Cc1cc(C(=O)N2CCN(Cc3ccccc3)CC2)on1, the inhibition is reported as 4.33% (inactive).
In the case of CN1C(=O)N(C)C2(c3ccccc3)Nn3c(s/c(=C/c4ccccc4F)c3=O)=NC12c1ccccc1 (centres undefined), the inhibition is reported as 1.37% (inactive).
With CCCC(C)C(=O)Nc1ccccc1C(=O)OCC (centres undefined) the inhibition was -6.12% (inactive).
For COc1ccc(C2C(C#N)=C(C)NC3=C2C(=O)CC(C)(C)C3)cc1 (centres undefined), the inhibition was 2.98% (inactive).
With CC1=C(C#N)C(c2cccnc2)C2=C(CC(c3ccc(Cl)cc3)CC2=O)N1 (centres undefined) the inhibition was 49.6% (inactive).
With Cc1ccc(C[n+]2ccccc2)cc1 the inhibition was -0.58% (inactive).
In the case of Cc1nc2ccccn2c1P(=Nc1ccccc1)(N(C)C)N(C)C, the inhibition is reported as -7.51% (inactive).
